Assay results: PubChem BioAssay (NCATS)
Results filed as inconclusive are left out. Values without a mark were called inactive. Active and inactive are the calls of the source. Calls follow the shape of the dose curve; as a rule, active = well fitted curve in the direction sought with a large enough effect; inconclusive = small, poorly fitted or top-dose-only effect, or another doubt; inactive = no such curve, though single readings can be large; an effect the other way counts as inactive or inconclusive.

experiment: qHTS of pediatric cancer cell lines to identify multiple opportunities for drug repurposing: Primary screen for OHS-50 cells (AID 1347103); details: OHS-50 osteosarcoma viability, CellTiter-Glo luminescence, 48 h; series mostly up to 57.3 µM; activity change, negative = cytotoxic: at the top concentration; also: nearly all actives have a fitted effect of over 40% in size; also: potency is read from the fitted curve at half-maximal effect;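 as to activity change, negative = cytotoxic: plate controls were DMSO neutral control for no effect and bortezomib positive control for full effect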
In short: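 Cells (500-1,000/well) rested 5 h, then received compounds for 48 h; metabolically active cells were measured by CellTiter-Glo luminescence. Final concentrations spanned up to 46 µM (MIPE, 11-point) or 0.59 nM-46 µM (NPC, 8-point) in primary screens, 11-point in follow-ups.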

Row | Compound | Potency | activity change, negative = cytotoxic
1 | CCN(CC)CCOC(=O)C(c1ccccc1)C1CCCCC1 (configuration not stated) | 21.9 µM (active) | –
2 | CO/N=C1\CN(c2nc3c(cc2F)c(=O)c(C(=O)O)cn3C2CC2)CC1CN (configuration not stated) | – | 88.8%
3 | C[C@]12CCC(=O)C=C1[C@@H]1C[C@@H]1[C@H]1[C@@H]3[C@@H]4C[C@@H]4[C@@]4(CCC(=O)O4)[C@@]3(C)CC[C@@H]12 | 24.6 µM (active) | –

experiment: qHTS of pediatric cancer cell lines to identify multiple opportunities for drug repurposing: Primary screen for RD cells (AID 1347104); details: RD rhabdomyosarcoma viability, CellTiter-Glo luminescence, 48 h; series mostly up to 46 µM; activity change, negative = cytotoxic: at the top concentration;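 also: plate controls were DMSO for no effect and bortezomib for full effect; nearly all actives have a fitted effect of over 55% in size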
In short: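 Cells seeded at 500-1,000 cells/well in growth media, rested 5 hours at 37 degrees C, 5% CO2, then dosed; MIPE compounds at 11-point (from 0.78 nM) and NPC at 8-point (from 0.59 nM) final concentrations. Viability by CellTiter-Glo luminescence after 48 hours.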

Row | Compound | activity change, negative = cytotoxic
4 | CNC(=O)CN(CCN(CCN(CC(=O)[O-])CC(=O)NC)CC(=O)[O-])CC(=O)[O-].O.[Gd+3] | 9.58%
5 | OC(CCN1CCCCC1)(c1ccccc1)c1ccccc1 | -2.21%
6 | COc1cc2c(cc1OC)[C@@H]1CC(=O)[C@@H](CC(C)C)CN1CC2 | 7.64%
7 | CC1(C)O[C@@H]2C[C@H]3[C@@H]4CCC5=CC(=O)CC[C@]5(C)[C@@]4(F)[C@@H](O)C[C@]3(C)[C@]2(C(=O)CCl)O1 | 2.3%
8 | CCCC(=O)O[C@]1(C(=O)CO)CC[C@H]2[C@@H]3CCC4=CC(=O)CC[C@]4(C)[C@H]3[C@@H](O)C[C@@]21C | -4.71%
9 | C[C@]12CC[C@H]3[C@@H](CCC4=CC(=O)CC[C@@]43C)[C@@H]1CC[C@@H]2C(=O)CO | -5.78%
10 | C[C@@H]1C[C@H]2[C@@H]3C[C@H](F)C4=CC(=O)C(Cl)=C[C@]4(C)[C@@]3(F)[C@@H](O)C[C@]2(C)[C@@]1(O)C(=O)CO | -9.08%
11 | CC(=O)[C@H]1CC[C@H]2[C@@H]3C[C@H](C)C4=CC(=O)CC[C@]4(C)[C@H]3[C@@H](O)C[C@]12C | 0.0839%
12 | CC(=O)Oc1ccc(C(c2ccc(OC(C)=O)cc2)c2ccccn2)cc1 | -6.92%
